Shown are actives, neighbours in structure and some others; about 2.4% of the full set was active somewhere.
AmpC nodet inh: Promiscuous and Specific Inhibitors of AmpC Beta-Lactamase (assay without detergent); AmpC nitrocefin hydrolysis, absorbance 480 nm, no detergent; Potency, µM (titrated, usually from 28.7 µM), for inactives: at the highest dose activity change, negative = inhibition; actives 1.8% (n = 71,000); further: % of control where 0% means no effect
Target sequence (P00811 whole entry, looked up): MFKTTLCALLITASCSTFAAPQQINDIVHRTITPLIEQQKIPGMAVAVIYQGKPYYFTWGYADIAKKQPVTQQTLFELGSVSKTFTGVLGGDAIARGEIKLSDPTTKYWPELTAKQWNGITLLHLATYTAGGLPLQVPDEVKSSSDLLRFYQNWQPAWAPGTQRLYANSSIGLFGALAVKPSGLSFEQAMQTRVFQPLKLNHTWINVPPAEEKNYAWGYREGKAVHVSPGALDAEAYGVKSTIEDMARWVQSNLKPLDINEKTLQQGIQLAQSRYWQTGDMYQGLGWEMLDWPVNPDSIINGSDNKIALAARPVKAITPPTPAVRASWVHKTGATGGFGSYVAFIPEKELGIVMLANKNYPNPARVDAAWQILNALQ
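Enzyme, pH 7.0 phosphate. Compound titrations were pre-incubated with AmpC for 15 min at room temperature before nitrocefin (stock 800 uM) addition; product formation was recorded at 480 nm every 20 s for 4 min.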
Prx2 Sm inh: Schistosoma Mansoni Peroxiredoxins (Prx2). AID 448, 2006. S. mansoni Prx2 activity coupled to TGR/GSH (TGR is thioredoxin glutathione reductase), NADPH fluorescence loss, qHTS. actives 0.07% (n = 65,000). Schistosoma mansoni peroxiredoxin 2 (Prx2). Potency, µM
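Activity is read as the drop in NADPH fluorescence (365/450 nm), recorded every 30 sec for 8 min after H2O2 addition. Prx2 is coupled to TGR-driven NADPH oxidation through glutathione, in phosphate buffer pH 7.4.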
LT uptake inh: qHTS Assay for Anthrax Lethal Toxin Internalization; Cells, anthrax lethal toxin internalization, FRET ratio (460/530); Potency, µM (top dose mostly 40 µM), without a hit: at the highest dose activity change, negative = inhibition, usual class: inhibitors; actives 0.67% (n = 70,000); further: on the % scale 0 is the no-effect control and ±100 the full control effect; nearly all actives have a fitted effect of over 50% in size
AmpC det inh: Promiscuous and Specific Inhibitors of AmpC Beta-Lactamase (assay with detergent); AID 584, 2007; Potency, µM (doses to about 28.7 µM), without a hit: at the highest dose activity change, negative = inhibition; purified AmpC, nitrocefin hydrolysis with detergent; actives 0.09% (n = 71,000); P00811; active means well fitted curve in the direction sought with a large enough effect; inconclusive means small, poorly fitted or top-dose-only effect; further: on the % scale 0 is the no-effect control and ±100 the full control effect
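E. coli AmpC (5.3 nM) in 20 mM phosphate pH 7.0 with 0.01% Triton X-100, preincubated 15 min RT with compound; nitrocefin (2 uL of 800 uM stock) hydrolysis followed by 480 nm absorbance every 20 s over 4 min.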
The depositor's hits bear a star; ! = not confirmed by another sample; [ ] = another dose, or the depositor's remark. Unless noted, the call rests on the fitted dose curve. Potency means the concentration at half of the fitted maximal effect.

What do the screens show for `C=CCn1c(=O)n(CCOC)c(=O)c2sc3ccccc3c21`?
AmpC nodet inh: 4µM*[single pt active]; Prx2 Sm inh: >57; LT uptake inh: -10%; AmpC det inh: 12%

What do the screens show for `COc1cc(OC)c(C2CC(=O)N3CN(c4ccccc4C)CSC3=C2C#N)cc1OC` (stereo not given)?
AmpC nodet inh: 14%; Prx2 Sm inh: >57; AmpC det inh: -11%

What do the screens show for `CC(C)CC(C(=O)Nc1ccc2c(c1)OCCO2)N1C(=O)c2ccccc2C1=O` (stereo not given)?
AmpC nodet inh: 22%; Prx2 Sm inh: >57; LT uptake inh: -14%; AmpC det inh: 2%

Results for CN(CC(CC(=O)Nc1nncs1)c1ccccc1)S(=O)(=O)c1ccccc1 (stereo not given) ?
AmpC nodet inh: 4µM*[single pt active]; Prx2 Sm inh: >57; LT uptake inh: 5%; AmpC det inh: 9%

What do the screens show for `S=C(S)O[C@@H]1C[C@@H]2C[C@H]1[C@@H]1CCC[C@H]21`?
AmpC nodet inh: 16µM*!; Prx2 Sm inh: >57; LT uptake inh: inconclusive; AmpC det inh: 16µM*!

Results for Cc1cc(CN2CCCCC2)c(O)c(CN2CCCCC2)c1 ?
AmpC nodet inh: -2%[5.75 µM]; Prx2 Sm inh: >57; LT uptake inh: -9%[8 µM]; AmpC det inh: -5%[5.75 µM]

What do the screens show for `O=C(NCCN1CCOCC1)c1ccc(CS(=O)(=O)c2ccc(Br)cc2)o1`?
AmpC nodet inh: 31%; Prx2 Sm inh: >57; LT uptake inh: -3%; AmpC det inh: -1%

What do the screens show for `N#Cc1c(NC(=O)CSc2ncnc3sccc23)oc(-c2ccco2)c1-c1ccco1`?
AmpC nodet inh: 7.9µM*; Prx2 Sm inh: >57; LT uptake inh: inconclusive; AmpC det inh: 12%

Results for CCS(=O)(=O)N1CCC[C@H]2CN3CCc4cc(OC)ccc4[C@@H]3C[C@@H]21 ?
AmpC nodet inh: 26%; Prx2 Sm inh: >57; LT uptake inh: 0%; AmpC det inh: 0%

How did CC(C)(C)OC(=O)N[C@@H](Cc1ccccc1)c1nnc(S(=O)(=O)Cc2ccccc2)o1 do in these assays?
AmpC nodet inh: 3.2µM*; LT uptake inh: 7.9µM*; AmpC det inh: 13µM*

How did CC(NC(=O)CCNS(=O)(=O)c1ccc2c(c1)c(=O)n(C)c(=O)n2C)c1ccccc1 (stereo not given) do in these assays?
AmpC nodet inh: 9%; Prx2 Sm inh: >57; LT uptake inh: -22%; AmpC det inh: 4%

How did COc1ccc2[nH]cc(CCNc3ncnc4ccc(-c5ccccc5OC)cc34)c2c1 do in these assays?
AmpC nodet inh: 10%; Prx2 Sm inh: >57; LT uptake inh: 10µM*; AmpC det inh: 9%

How did CC1(C(=O)NCc2cccnc2)CCC(=O)N1Cc1cccs1 (stereo not given) do in these assays?
AmpC nodet inh: 4µM*[single pt active]; Prx2 Sm inh: >57; LT uptake inh: 0%; AmpC det inh: 14%

Results for O=c1cc(-c2ccccc2)oc2cc(O)cc(O)c12 ?
AmpC nodet inh: -12%[12.8 µM]; Prx2 Sm inh: >57; LT uptake inh: -5%[3.58 µM]; AmpC det inh: -1%[12.8 µM]

Results for CO/N=C(\C(=O)N[C@@H]1C(=O)N2C(C(=O)O)=C(COC(N)=O)CS[C@@H]12)c1ccco1 ?
AmpC nodet inh: 0.04µM*; Prx2 Sm inh: >57; LT uptake inh: inconclusive; AmpC det inh: 0.079µM*

What do the screens show for `CN1CCN(c2ncc3nc(-c4cccc(C#N)c4)c(=O)n(C)c3n2)CC1`?
AmpC nodet inh: 48%; Prx2 Sm inh: >57; LT uptake inh: inconclusive; AmpC det inh: -5%

How did N#Cc1cn(-c2ccccc2)nc1-c1ccccc1 do in these assays?
AmpC nodet inh: -13%; Prx2 Sm inh: >57; LT uptake inh: -6%; AmpC det inh: 2%

How did O=C(/C=N/O)NCCCCNC(=O)/C=N/O do in these assays?
LT uptake inh: -19%[8 µM]

What do the screens show for `CCOC(=O)N/N=C1/C[C@@H](O)[C@@H](O)[C@@H]2[C@H]3C(=O)N(c4ccc(F)cc4F)C(=O)[C@@H]3CC[C@H]12`?
LT uptake inh: -6%[1.6 µM]

What do the screens show for `COc1cccc(C(c2nnnn2CCc2ccccc2)N2CCN(c3ccccc3)CC2)c1OC` (stereo not given)?
AmpC nodet inh: 54%; Prx2 Sm inh: >57; LT uptake inh: inconclusive; AmpC det inh: 0%

Results for CN(C)c1oc(-c2ccccc2Cl)nc1S(=O)(=O)c1ccccc1 ?
AmpC nodet inh: 4µM*[single pt active]; Prx2 Sm inh: >57; LT uptake inh: -22%; AmpC det inh: 11%

Screens deposited in PubChem BioAssay by National Center for Advancing Translational Sciences (NCATS).
